High-throughput results (PubChem BioAssay)
Shown are actives, neighbours in structure and some others; about 20% of the full set was active somewhere.
Pf growth 48h = inhibits P. falciparum growth in the first generation, 48 h. Potency, µM (top dose mostly 28.7 µM), inactives show at the highest dose activity change, negative = inhibition, hits mostly inhibitors. P. falciparum luciferase growth in erythrocytes, 48 h. actives 5.9% (n = 310,000); further: potency means the concentration at half of the fitted maximal effect; on the % scale 0 is the no-effect control and ±100 the full control effect
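Read-out is firefly luciferase luminescence from an integrated reporter in P. falciparum, so falling signal marks reduced parasite growth. Infected erythrocytes were at 2% hematocrit and 0.1% parasitemia (final) in Albumax-supplemented RPMI 1640.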
CHX counter = affects cycloheximide protein synthesis inhibition readout, counter-screen. cell reporter, cycloheximide protein synthesis inhibition counterscreen. actives 12% (n = 300,000). max response, %; in the data active means max response mostly above about 13%, no sharp cut-off; inactive means mostly below about 14%; further: read at 38.3 µM for the half of the compounds with a filed dose; 0% is about no effect
HCMV antiviral = blocks human cytomegalovirus replication; actives 4.5% (n = 410,000); AID 1259415; activity change, negative = inhibition, % at 57.5 µM; HFF cells, HCMV-luciferase reporter, 72 h; stronger effect = lower value; in the data active means activity change below about -60%; inconclusive means no clear call, values can overlap the other calls; inactive means above about -39%; further: on the % scale 0 is the no-effect control and ±100 the full control effect
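Inhibition of viral replication was scored as loss of reporter luminescence in HFFs infected with HCMV-luciferase (MOI 1 PFU/cell) for 72 h; compounds tested at 2 doses, normalized to buffer and Salinomycin controls.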
Shiga toxin inh = inhibitors of Shiga toxin in Vero cells; Vero cells, Shiga toxin protein synthesis inhibition reporter; inhibition, % at 38.7 µM; actives 9.2% (n = 290,000); in the data active means inhibition mostly above about 28%, no sharp cut-off; inactive means mostly below about 43%; further: 0% is about no effect
Pf growth 96h = P. falciparum growth inhibition at 96 hour, primary screen for plastid delayed-death inhibitors | Potency, µM (series often up to 28.7 µM), for the others: top-dose activity change, negative = inhibition, actives largely listed as inhibitors | actives 6.9% (n = 320,000) | AID 504834 | P. falciparum luciferase reporter growth, 96 h; further: potency means the concentration at half of the fitted maximal effect; on the % scale 0 is the no-effect control and ±100 the full control effect
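Delayed-death screen, second-generation endpoint: infected erythrocytes, 2% hematocrit, 0.05% parasitemia final; 96 hours at 37 C, 5% CO2; luciferase detection reagent; luminescence decrease equals reduced growth.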
An asterisk follows results filed as active; ? = inconclusive; . = no result given. Unless noted, the call rests on the fitted dose curve; in most records, active means well fitted inhibition curve with a large enough effect; inconclusive means small, poorly fitted or top-dose-only effect, or another doubt; inactive means no such curve, though single readings can be large or run the other way.

SMILES	Pf growth 48h	CHX counter	HCMV antiviral	Shiga toxin inh	Pf growth 96h
CC1=NN(c2ccccc2)C(=O)C1C=Nc1ccccc1O (stereo unspecified)	5.2µM*	14	0	27*	?
O=C1NC(Cc2ccc(O)cc2)c2nc3cc(Cl)ccc3c(=O)n2-c2cc(Cl)ccc21 (stereo unspecified)	.	.	-20	.	.
CCN(CC)C(=O)C1=C(C)N(Cc2ccc(C(C)(C)C)cc2)C(=O)C(CC(=O)NCC2CCCCC2)C1 (stereo unspecified)	.	.	18	.	.
CC(=O)Nc1ccc(S(=O)(=O)NC2(C(F)(F)F)C(=O)Nc3c2c(=O)[nH]c(=O)n3Cc2ccco2)cc1 (stereo unspecified)	6%	-3	17	-2	-7%
CCOc1ccccc1NC(=O)c1ccc2ccccc2c1	5%	23*	148	.	12µM*
Cc1ccc(S(=O)(=O)N(C)c2ccc(C(=O)NC3CCCCC3)cc2)cc1	.	.	-11	.	.
COc1ccc(N(CC(=O)NCc2ccco2)C(=O)CCC(=O)Nc2ccccn2)cc1	-4%	-2	30	-3	?
COc1cc2c(c(NC(C)=O)c1)N(C(C)=O)CCC2	.	.	-28	.	.
CC(C)(C)[C@H]1COC(=O)[C@H](NC(=O)OCC2c3ccccc3-c3ccccc32)C/C=C\C[C@@H](CC(=O)N[C@@H](CO)Cc2ccccc2)C(=O)N1	.	.	-21	.	.
CCOc1ccc(/C(O)=C2/C(=O)C(=O)N(CC3CCCO3)C2c2ccco2)cc1 (stereo unspecified)	-2%	15*	2	42*	0%
CCOC1(c2ccccc2)CC1C(=O)N/N=C/c1cccc([N+](=O)[O-])c1 (stereo unspecified)	?	-2	-38	35	?
CN(c1ccc(OCC(=O)NCc2cccnc2)cc1)S(=O)(=O)c1ccc(Cl)cc1	-40%	-1	78	-14	-3%
CCCn1c(=O)c(F)cn(Cc2ccc(OC)c([N+](=O)[O-])c2)c1=O	9%	-1	45	-2	38%
COc1ccc(Cn2nnnc2C(CC(C)C)N2CCC(C(N)=O)CC2)cc1 (stereo unspecified)	-10%	44*	-1	77*	?
CCCOc1ccc(/C=N/NC(=O)c2c(-c3ccccc3)noc2C)cc1OC	0%	-2	-32	-5	8%
Nc1cccc(-c2ccc(CO)o2)c1	70%	31*	3	68*	-2%
COC(=O)[C@]1(Cc2ccccc2)N[C@H](c2ccc(-c3ccc(F)cc3)cc2)[C@@H]2C(=O)N(C)C(=O)[C@@H]21	?	.	2	.	13µM*
Cc1ccc(CN2CCN(Cc3cccn3-c3ccc(Cl)cn3)CC2CCO)o1 (stereo unspecified)	?	-2	17	1	12µM*
O=C(Nc1cccc(NC(=O)c2ccc3c(c2)OCO3)c1)c1ccccc1	29%	24*	68	48	67%
CCN(CC)C(=O)CSc1nnc(-c2c[nH]c3ccccc23)o1	?	40*	12	.	0.47µM*
CCOC(=O)C1=CN(Cc2ccc(OC)cc2)C=C(C(=O)OCC)C1c1cccs1	?	-3	?	-9	29%
COc1ccc(/C=C(\NC(=O)c2ccccc2)C(=O)N2CCC(C)CC2)cc1	13µM*	.	-2	.	-65%
COc1ccc(C(=O)COC(=O)c2cncc(Br)c2)cc1	6%	.	-17	.	12%
Cc1cc(SCC(=O)c2ccc(O)c(O)c2)nc2ccccc12	8%	-3	-70*	-12	12%
CCOc1ccc2oc(C(=O)Nc3ccc(N4CCOCC4)cc3)c(C)c2c1	-19%	0	-25	-4	?
SMILES	Pf growth 48h	CHX counter	HCMV antiviral	Shiga toxin inh	Pf growth 96h
CSCC[C@H](NC(=O)[C@H](CC(C)C)NC(=O)CNC(=O)[C@H](Cc1ccccc1)NC(=O)[C@H](Cc1ccccc1)NC(=O)[C@H](CCC(N)=O)NC(=O)[C@H](CCC(N)=O)NC(=O)[C@@H]1CCCN1C(=O)[C@H](CCCCN)NC(=O)[C@@H]1CCCN1C(=O)[C@H](CCCN=C(N)N)NC(=O)CCCCC1SCC2NC(=O)NC21)C(N)=O (stereo partly specified)	.	23	.	14	.
CC1(C(=O)O)CCCN1C(=O)c1cc2ccccc2s1 (stereo unspecified)	.	.	-10	.	.
O=C1CS/C(=N/N=C/c2ccccc2)N1c1ccc(O)cc1	14%	-1	20	7	1.7µM*
COc1ccccc1C(=O)NCc1nnnn1-c1ccc(C)c(C)c1	.	.	-2	.	.
CCOC(=O)C1=C(O)C(=O)N(Cc2cccnc2)C1c1ccc(C)cc1 (stereo unspecified)	-17%	-2	-7	-4	9%
CCc1ccc(-c2cnc3ccccc3n2)cc1NC(=O)CNC(=O)c1ccccc1	169%	37*	49	105*	456%
CC(=O)N1CCc2cc(CNS(=O)(=O)c3cccs3)ccc21	.	.	14	.	.
CC1CCN(CCC(=O)Nc2nccs2)CC1	-9%	0	6	3	1%
COc1ccc(CN2CCn3ncc(C(=O)Nc4cccc(C)c4)c3C2=O)cc1	-16%	16*	-19	68	38%
COc1cc(/C=C/C(O)=C/C(=O)/C=C/c2ccc(O)cc2)ccc1O	12µM*	.	28	.	?
O=C(O)CCn1c(SCc2ccccc2)nc2ccccc21	34%	9	28	23*	15%
